# Measured values as given in PubChem BioAssay (EPA / NIEHS).
# Inconclusive results are not listed. Activity calls are given as the source filed them. Rule for the calls: active = hit-call score of the fitted dose curve at least 0.9, where 1 is the maximum; inconclusive = response in the unintended direction; inactive = score below 0.9.
# Columns and labels:
# [1] = molecular target: Sodium channel protein type 1 subunit alpha (Rattus norvegicus) (UniProt P04774); experiment: NVS_IC_rNaCh_site2: NovaScreen (NVS) Ion Channel Assay for rat Sodium Channel, Site 2 (NaCh) (AID 2283322);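 note: hit means loss of radioligand binding signal relative to DMSO so AC50 marks displacement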
# How it was run: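 Initial duplicate single-point testing at 25 uM, followed by concentration-response runs for actives. Binding of radioligand to rat forebrain membranes quantified after 1 h via filter-based radiodetection.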
# [2] = molecular target: human Beta-secretase (BACE), BACE1 (gene 23621) (UniProt P56817); experiment: NVS_ENZ_hBACE: NovaScreen (NVS) Enzymatic Assay for human Beta-secretase (BACE) (AID 2283140);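 note: hits are inhibitors that reduce fluorescent substrate signal versus DMSO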
# How it was run: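 Fluorescence intensity read-out of protease activity defines this endpoint; signal loss relative to DMSO baseline marks inhibition. Recombinant enzyme from SF9 cells, cell-free format, 1 h exposure. Single-concentration duplicate screen (25 uM) precedes concentration-series follow-up.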
# [3] = molecular target: human Ephrin type-A Receptor 1 (EphA1), EPHA1 (gene 2041) (UniProt P21709); experiment: NVS_ENZ_hEphA1: NovaScreen (NVS) Enzymatic Assay for human Ephrin type-A Receptor 1 (EphA1) (AID 2283158);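 note: activity is signal loss versus DMSO meaning EphA1 kinase inhibition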
# How it was run: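 Biochemical kinase assay run cell-free; 1 h incubation; readout is fluorescence with mobility-shift separation of product. Concentration-response up to 50 uM for actives from a 25 uM screen.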
# [4] = molecular target: human Phosphodiesterase 10 (PDE10), PDE10A (gene 10846) (UniProt Q9Y233); experiment: NVS_ENZ_hPDE10: NovaScreen (NVS) Enzymatic Assay for human Phosphodiesterase 10 (PDE10) (AID 2283195)
# How it was run: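 Fluorescence readout after mobility-shift separation of substrate and product, 1 h reaction with recombinant human enzyme. Single-concentration duplicates at 25 uM, then concentration-response up to 50 uM for chemicals reaching threshold; DMSO baseline.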
# [5] = molecular target: human Adenosine A1 Receptor (AdoRA1), ADORA1 (gene 134) (UniProt P30542); experiment: NVS_GPCR_hAdoRA1: NovaScreen (NVS) G Protein-Coupled Receptor Assay for human Adenosine A1 Receptor (AdoRA1) (AID 2283254)
# How it was run: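 Radioligand competition binding on human cortical membranes, 1 h after compound addition; bound radioactivity read by filtration and scintillation counting. Loss of signal versus DMSO baseline scored as displacement; primary screen duplicate at 25 uM, actives retested in concentration series.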
# [6] = molecular target: Muscarinic acetylcholine receptor M2 (Homo sapiens) (UniProt P08172); experiment: NVS_GPCR_hM2: NovaScreen (NVS) G Protein-Coupled Receptor Assay for human Muscarinic, M2 Receptor (AID 2283273)
# How it was run: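 CHO-expressed human M2 receptor preparation, competitive displacement of a radioligand read by filter-based scintillation counting after 1 h. Single 25 uM duplicate screen, then concentration-response follow-up of actives; DMSO baseline.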
# [7] = molecular target: human Thromboxane A2 Receptor (TXA2), TBXA2R (gene 6915) (UniProt P21731); experiment: NVS_GPCR_hTXA2: NovaScreen (NVS) G Protein-Coupled Receptor Assay for human Thromboxane A2 Receptor (TXA2) (AID 2283282);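 note: actives reduce bound radioligand signal relative to DMSO baseline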
# How it was run: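 Biochem binding, human platelets, cell-free; competitive radioligand displacement; 1 h; filter radiodetection. 25 uM duplicate primary, conc. series secondary; DMSO neg. ctrl.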
# [8] = molecular target: human Neurokinin, NK2 Receptor, TACR2 (gene 6865) (UniProt P21452); experiment: NVS_GPCR_hNK2: NovaScreen (NVS) G Protein-Coupled Receptor Assay for human Neurokinin, NK2 Receptor (AID 2283278);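 note: actives reduce bound radioligand signal relative to DMSO baseline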
# How it was run: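 Cell-free radioligand binding using receptor protein extracted from CHO cells; readings taken 4 hours after chemical dosing by filter-based scintillation counting. Primary screen ran single concentration (25 uM) in duplicate; actives followed up in concentration series, loss-of-signal versus DMSO baseline.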
# [9] = molecular target: human Opioid Receptor Mu (Opiate Mu), OPRM1 (gene 4988) (UniProt P35372); experiment: NVS_GPCR_hOpiate_mu: NovaScreen (NVS) G Protein-Coupled Receptor Assay for human Opioid Receptor Mu (Opiate Mu) (AID 2283290);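 note: hits lower bound tracer signal versus DMSO meaning displacement of the ligand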
# How it was run: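 Primary screen in duplicate at 25 uM, with actives followed in concentration series. CHO-derived receptor membranes, cell-free; bound radioligand read by scintillation counting after filtration at 2.5 h, decrease scored against DMSO.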
# [10] = molecular target: Cytochrome P450 2C19 (Homo sapiens) (UniProt P33261); experiment: NVS_ADME_hCYP2C19: NovaScreen (NVS) CYP450-related Enzyme Activity (ADME) Assay for human CYP2C19 (AID 2283113);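 note: potency for inhibition seen as loss of fluorescent signal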
# How it was run: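 Chemicals first screened in duplicate at 10 uM against recombinant human enzyme produced in insect cells; confirmed actives then run as concentration series. Fluorogenic substrate turnover read by fluorescence after 1 h, normalised to acetonitrile.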
# [11] = molecular target: human Dual Specificity Protein Phosphatase 3 (DUSP3), DUSP3 (gene 1845) (UniProt P51452); experiment: NVS_ENZ_hDUSP3: NovaScreen (NVS) Enzymatic Assay for human Dual Specificity Protein Phosphatase 3 (DUSP3) (AID 2283152);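 note: phosphatase activity of recombinant human DUSP3 on a fluorogenic substrate without cells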
# How it was run: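 Cell-free fluorescence-intensity enzyme activity assay with recombinant protein and substrate; loss of signal fitted relative to DMSO baseline. Primary screen in duplicate at 25 uM, actives then run in concentration series; measured 0 h after dosing.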
# [12] = molecular target: human Matrix Metalloproteinase-9 (MMP9), MMP9 (gene 4318) (UniProt P14780); experiment: NVS_ENZ_hMMP9: NovaScreen (NVS) Enzymatic Assay for human Matrix Metalloproteinase-9 (MMP9) (AID 2283190);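 note: cell-free recombinant MMP9 protease activity read by fluorescent substrate signal; active means inhibition seen as loss of fluorescence signal versus DMSO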
# How it was run: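 Cell-free fluorescence-intensity enzyme activity assay using extracted protein, read 1 h after dosing. Loss of signal versus DMSO baseline indicates inhibition; primary screen in duplicate at 25 uM, actives followed up in concentration series.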
# [13] = molecular target: human Phosphoinositide 3-kinase alpha (PI3Ka), PIK3CA (gene 5290) (UniProt P42336); experiment: NVS_ENZ_hPI3Ka: NovaScreen (NVS) Enzymatic Assay for human Phosphoinositide 3-kinase alpha (PI3Ka) (AID 2283196)
# How it was run: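 Enzyme activity as fluorescence after mobility-shift separation of substrate and product, 1 h reaction, recombinant human PI3Kα; concentration-response to 50 uM max for chemicals passing a 25 uM duplicate screen.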
# [14] = molecular target: human Vascular Endothelial Growth Factor Receptor 1 (VEGFR1), FLT1 (gene 2321) (UniProt P17948); experiment: NVS_ENZ_hVEGFR1: NovaScreen (NVS) Enzymatic Assay for human Vascular Endothelial Growth Factor Receptor 1 (VEGFR1) (AID 2283226)
# How it was run: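 Kinase activity of recombinant human VEGFR1 was read by fluorescence after electrophoretic separation of product from substrate, 1 h post-dosing; initial duplicate single-point testing at 25 uM, followed by concentration-series follow-up, with DMSO as baseline.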
# [15] = molecular target: human Adenosine A2a Receptor (AdoRA2a), ADORA2A (gene 135) (UniProt P29274); experiment: NVS_GPCR_hAdoRA2a: NovaScreen (NVS) G Protein-Coupled Receptor Assay for human Adenosine A2a Receptor (AdoRA2a) (AID 2283256)
# How it was run: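 Compounds screened in duplicate at 25 uM, with actives followed up in concentration series, for displacement of a radioligand from HEK293-derived receptor protein. Bound counts read by filter scintillation at 1.5 hours, DMSO as baseline.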
# [16] = molecular target: D(1A) dopamine receptor (Homo sapiens) (UniProt P21728); experiment: NVS_GPCR_hDRD1: NovaScreen (NVS) G Protein-Coupled Receptor Assay for human Dopamine Receptor D1 (DRD1) (AID 2283269)
# How it was run: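 Cell-free competition with radioligand, filter-trapped and scintillation-counted 1 h post-dose, using HEK293-derived human D1 preparation. Duplicate single-point testing at 25 uM first, then concentration series for actives; DMSO served as baseline, loss-of-signal scored.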
# [17] = molecular target: rat Adrenergic Receptor, Alpha 2 (Adra2), Non-selective Binding, Adra2a (gene 25083) (UniProt P22909); experiment: NVS_GPCR_rAdra2_NonSelective: NovaScreen (NVS) G Protein-Coupled Receptor Assay for rat Adrenergic Receptor, Alpha 2 (Adra2), Non-selective Binding (AID 2283299)
# How it was run: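 Filter-based scintillation counting of radioligand binding to rat cortical membrane receptors, measured 1.25 hours post-dosing; loss of signal versus DMSO indicates displacement. Initial single-concentration duplicate at 25 uM, then concentration series.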
# [18] = molecular target: guinea pig Leukotriene D4 Receptor (LTD4), CYSLTR1 (gene 100135514) (UniProt Q2NNR5); experiment: NVS_GPCR_gLTD4: NovaScreen (NVS) G Protein-Coupled Receptor Assay for guinea pig Leukotriene D4 Receptor (LTD4) (AID 2283248)
# How it was run: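 Guinea pig lung membrane preparation; bound radioligand measured by filter scintillation after 1 h, loss of signal versus DMSO marking displacement. Compounds tested at 25 uM in duplicate, hits retested to max 50 uM.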
# [19] = molecular target: rat Thyrotropin Releasing Hormone Receptor (TRH), Trhr (gene 25570) (UniProt Q01717); experiment: NVS_GPCR_rTRH: NovaScreen (NVS) G Protein-Coupled Receptor Assay for rat Thyrotropin Releasing Hormone Receptor (TRH) (AID 2283329);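 note: hit means lower bound tracer signal versus DMSO baseline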
# How it was run: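 Competitive radioligand binding on rat forebrain membrane preparations, with filtration and scintillation readout after 4 h. Primary testing in duplicate at 25 uM; actives confirmed in concentration-response. DMSO defined baseline.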
# [20] = molecular target: human Caspase 5 (CASP5), CASP5 (gene 838) (UniProt P51878); experiment: NVS_ENZ_hCASP5: NovaScreen (NVS) Enzymatic Assay for human Caspase 5 (CASP5) (AID 2283137)
# How it was run: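 Chemicals were first tested in duplicate at 25 uM against recombinant caspase 5 from E. coli. Activity was read by fluorescence intensity 2 hours after dosing. Those passing a preset inhibition threshold were retested in singleton concentration-response up to 50 uM.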
# human Ephrin type-A Receptor 1 (EphA1), EPHA1 (gene 2041), sequence (P21709 whole entry, looked up): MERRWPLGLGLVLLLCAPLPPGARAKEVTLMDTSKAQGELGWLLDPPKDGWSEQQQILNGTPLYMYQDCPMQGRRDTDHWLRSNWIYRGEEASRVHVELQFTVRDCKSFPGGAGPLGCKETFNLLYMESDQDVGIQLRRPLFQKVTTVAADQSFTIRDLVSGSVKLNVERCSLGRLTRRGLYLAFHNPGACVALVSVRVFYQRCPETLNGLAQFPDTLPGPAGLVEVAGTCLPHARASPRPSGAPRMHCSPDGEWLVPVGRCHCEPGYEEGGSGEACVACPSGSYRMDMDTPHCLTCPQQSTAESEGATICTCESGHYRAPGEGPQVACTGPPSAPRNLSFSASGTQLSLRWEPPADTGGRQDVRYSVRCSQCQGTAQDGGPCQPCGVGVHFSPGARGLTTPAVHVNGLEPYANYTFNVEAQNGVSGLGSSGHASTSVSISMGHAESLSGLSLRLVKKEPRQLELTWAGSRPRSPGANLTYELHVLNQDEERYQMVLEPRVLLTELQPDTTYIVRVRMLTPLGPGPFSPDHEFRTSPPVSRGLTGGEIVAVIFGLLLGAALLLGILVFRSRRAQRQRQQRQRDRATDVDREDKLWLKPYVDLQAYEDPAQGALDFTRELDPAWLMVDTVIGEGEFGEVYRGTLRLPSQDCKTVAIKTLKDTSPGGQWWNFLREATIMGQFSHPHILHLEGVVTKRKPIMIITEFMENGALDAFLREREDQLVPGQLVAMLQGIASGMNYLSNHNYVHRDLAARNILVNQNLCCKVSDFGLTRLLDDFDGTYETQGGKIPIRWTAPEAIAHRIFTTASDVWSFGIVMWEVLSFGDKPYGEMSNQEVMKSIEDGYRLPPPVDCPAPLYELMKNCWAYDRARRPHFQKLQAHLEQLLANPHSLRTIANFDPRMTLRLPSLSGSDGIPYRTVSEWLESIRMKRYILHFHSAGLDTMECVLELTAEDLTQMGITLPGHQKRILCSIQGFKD
# D(1A) dopamine receptor (Homo sapiens), sequence (P21728 whole entry, looked up): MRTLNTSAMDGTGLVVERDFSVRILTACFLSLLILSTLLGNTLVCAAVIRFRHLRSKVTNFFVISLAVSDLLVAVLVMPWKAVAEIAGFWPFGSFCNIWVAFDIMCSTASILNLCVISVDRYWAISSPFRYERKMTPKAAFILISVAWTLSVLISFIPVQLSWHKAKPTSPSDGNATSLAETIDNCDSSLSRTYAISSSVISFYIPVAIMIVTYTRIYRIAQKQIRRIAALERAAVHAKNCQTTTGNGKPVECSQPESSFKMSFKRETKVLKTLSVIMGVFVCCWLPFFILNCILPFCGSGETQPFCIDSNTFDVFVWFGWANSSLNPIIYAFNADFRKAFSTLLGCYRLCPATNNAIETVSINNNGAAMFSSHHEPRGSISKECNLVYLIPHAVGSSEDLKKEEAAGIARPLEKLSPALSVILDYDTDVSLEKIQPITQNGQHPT
# rat Thyrotropin Releasing Hormone Receptor (TRH), Trhr (gene 25570), sequence (Q01717 whole entry, looked up): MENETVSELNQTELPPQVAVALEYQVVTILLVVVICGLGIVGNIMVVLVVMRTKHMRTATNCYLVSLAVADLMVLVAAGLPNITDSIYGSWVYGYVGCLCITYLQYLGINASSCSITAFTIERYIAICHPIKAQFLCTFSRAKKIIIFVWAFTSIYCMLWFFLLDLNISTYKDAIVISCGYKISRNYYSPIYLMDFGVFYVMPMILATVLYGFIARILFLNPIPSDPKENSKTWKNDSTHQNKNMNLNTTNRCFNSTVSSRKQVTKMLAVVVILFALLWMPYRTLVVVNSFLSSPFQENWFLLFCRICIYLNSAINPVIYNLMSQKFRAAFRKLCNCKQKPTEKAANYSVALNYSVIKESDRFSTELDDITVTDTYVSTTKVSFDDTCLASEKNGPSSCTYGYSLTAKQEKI
# human Matrix Metalloproteinase-9 (MMP9), MMP9 (gene 4318), sequence (P14780 whole entry, looked up): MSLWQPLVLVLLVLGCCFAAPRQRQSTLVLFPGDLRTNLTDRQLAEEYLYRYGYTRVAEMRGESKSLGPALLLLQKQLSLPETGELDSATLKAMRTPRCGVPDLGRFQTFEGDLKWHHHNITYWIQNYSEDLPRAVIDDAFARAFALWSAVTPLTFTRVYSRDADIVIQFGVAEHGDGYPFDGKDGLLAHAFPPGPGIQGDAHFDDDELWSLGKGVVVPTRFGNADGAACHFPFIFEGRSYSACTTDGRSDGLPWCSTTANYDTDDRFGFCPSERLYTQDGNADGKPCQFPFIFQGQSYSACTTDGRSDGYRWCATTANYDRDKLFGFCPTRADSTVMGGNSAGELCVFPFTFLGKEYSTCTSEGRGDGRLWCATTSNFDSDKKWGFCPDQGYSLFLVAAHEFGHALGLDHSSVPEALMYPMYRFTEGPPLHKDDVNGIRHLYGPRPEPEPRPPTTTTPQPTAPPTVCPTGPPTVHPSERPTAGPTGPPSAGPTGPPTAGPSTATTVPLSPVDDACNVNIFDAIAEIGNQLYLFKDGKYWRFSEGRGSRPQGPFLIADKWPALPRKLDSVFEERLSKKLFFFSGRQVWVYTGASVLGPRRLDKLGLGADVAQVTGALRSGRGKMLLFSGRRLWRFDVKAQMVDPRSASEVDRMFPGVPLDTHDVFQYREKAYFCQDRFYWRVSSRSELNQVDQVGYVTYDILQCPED
# human Neurokinin, NK2 Receptor, TACR2 (gene 6865), sequence (P21452 whole entry, looked up): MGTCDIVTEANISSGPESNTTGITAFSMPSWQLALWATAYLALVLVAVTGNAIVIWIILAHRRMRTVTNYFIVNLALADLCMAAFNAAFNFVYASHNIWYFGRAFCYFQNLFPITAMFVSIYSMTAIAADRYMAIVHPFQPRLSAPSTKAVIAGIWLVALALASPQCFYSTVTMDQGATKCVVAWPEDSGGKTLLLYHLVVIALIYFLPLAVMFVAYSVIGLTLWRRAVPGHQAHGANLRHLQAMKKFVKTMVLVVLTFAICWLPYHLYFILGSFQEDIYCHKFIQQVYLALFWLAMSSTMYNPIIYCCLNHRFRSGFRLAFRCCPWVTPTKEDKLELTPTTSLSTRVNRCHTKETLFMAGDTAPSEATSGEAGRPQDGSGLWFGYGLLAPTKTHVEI
# human Phosphodiesterase 10 (PDE10), PDE10A (gene 10846), sequence (Q9Y233 whole entry, looked up): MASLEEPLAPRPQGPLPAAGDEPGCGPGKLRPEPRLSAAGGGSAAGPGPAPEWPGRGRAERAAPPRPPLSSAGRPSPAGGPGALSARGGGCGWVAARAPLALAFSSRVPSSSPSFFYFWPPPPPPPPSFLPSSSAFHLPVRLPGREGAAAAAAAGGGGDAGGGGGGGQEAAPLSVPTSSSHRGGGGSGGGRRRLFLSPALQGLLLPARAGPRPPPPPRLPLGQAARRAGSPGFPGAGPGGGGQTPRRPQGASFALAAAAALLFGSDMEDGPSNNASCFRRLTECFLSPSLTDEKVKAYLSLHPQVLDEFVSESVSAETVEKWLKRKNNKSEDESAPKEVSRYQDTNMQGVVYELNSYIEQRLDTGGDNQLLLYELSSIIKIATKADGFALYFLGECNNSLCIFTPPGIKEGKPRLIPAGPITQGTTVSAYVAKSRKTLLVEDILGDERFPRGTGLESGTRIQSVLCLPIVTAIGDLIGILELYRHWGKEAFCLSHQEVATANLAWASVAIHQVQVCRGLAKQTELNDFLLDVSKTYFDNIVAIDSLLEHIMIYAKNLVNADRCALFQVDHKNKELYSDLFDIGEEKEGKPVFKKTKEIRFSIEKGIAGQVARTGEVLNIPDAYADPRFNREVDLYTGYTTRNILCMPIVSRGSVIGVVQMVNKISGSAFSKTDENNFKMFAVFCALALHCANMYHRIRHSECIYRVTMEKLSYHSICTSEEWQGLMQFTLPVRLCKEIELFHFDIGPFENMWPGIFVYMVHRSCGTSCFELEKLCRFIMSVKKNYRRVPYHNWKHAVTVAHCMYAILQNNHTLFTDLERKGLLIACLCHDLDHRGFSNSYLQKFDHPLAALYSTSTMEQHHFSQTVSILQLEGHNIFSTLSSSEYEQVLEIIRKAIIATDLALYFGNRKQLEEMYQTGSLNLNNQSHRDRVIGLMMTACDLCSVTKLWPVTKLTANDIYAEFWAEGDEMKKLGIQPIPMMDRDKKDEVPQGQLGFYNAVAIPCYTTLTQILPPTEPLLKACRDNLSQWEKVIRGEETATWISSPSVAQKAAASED
# human Beta-secretase (BACE), BACE1 (gene 23621), sequence (P56817 whole entry, looked up): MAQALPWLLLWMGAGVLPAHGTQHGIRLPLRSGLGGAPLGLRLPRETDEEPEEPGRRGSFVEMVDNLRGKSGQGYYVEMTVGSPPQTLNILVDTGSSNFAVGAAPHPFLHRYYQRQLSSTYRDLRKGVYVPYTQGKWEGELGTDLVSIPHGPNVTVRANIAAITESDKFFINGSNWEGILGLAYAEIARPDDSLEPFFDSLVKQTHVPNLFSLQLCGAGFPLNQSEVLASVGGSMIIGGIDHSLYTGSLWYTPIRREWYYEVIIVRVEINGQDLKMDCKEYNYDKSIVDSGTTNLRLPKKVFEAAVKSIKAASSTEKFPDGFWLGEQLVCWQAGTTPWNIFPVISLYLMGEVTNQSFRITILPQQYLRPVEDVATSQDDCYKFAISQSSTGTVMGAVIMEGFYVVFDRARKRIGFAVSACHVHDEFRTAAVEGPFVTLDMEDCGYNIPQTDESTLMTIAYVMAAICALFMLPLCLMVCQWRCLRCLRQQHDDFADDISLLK
# human Thromboxane A2 Receptor (TXA2), TBXA2R (gene 6915), sequence (P21731 whole entry, looked up): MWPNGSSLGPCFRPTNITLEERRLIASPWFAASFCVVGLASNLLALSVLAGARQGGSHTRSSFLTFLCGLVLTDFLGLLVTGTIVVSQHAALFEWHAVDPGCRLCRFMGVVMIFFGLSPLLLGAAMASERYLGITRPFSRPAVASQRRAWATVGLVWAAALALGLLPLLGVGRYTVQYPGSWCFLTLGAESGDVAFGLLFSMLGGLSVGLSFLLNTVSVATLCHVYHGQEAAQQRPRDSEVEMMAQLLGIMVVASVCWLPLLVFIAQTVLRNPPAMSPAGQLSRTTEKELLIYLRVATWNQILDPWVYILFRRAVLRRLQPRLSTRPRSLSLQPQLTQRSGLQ
# human Dual Specificity Protein Phosphatase 3 (DUSP3), DUSP3 (gene 1845), sequence (P51452 whole entry, looked up): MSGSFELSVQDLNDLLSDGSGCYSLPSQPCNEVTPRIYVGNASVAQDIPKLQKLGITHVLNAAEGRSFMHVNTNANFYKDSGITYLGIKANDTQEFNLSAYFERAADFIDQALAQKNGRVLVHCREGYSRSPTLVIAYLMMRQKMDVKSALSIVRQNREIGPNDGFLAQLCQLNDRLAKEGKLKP
smiles,measurement,setting,value
O[Si](c1ccccc1)(c1ccccc1)c1ccccc1,outcome,[1],inactive
CCN(CC)c1ccc2c(C)cc(=O)oc2c1,AC50,[2],36.4 µM (active)
same,outcome,[3],inactive
same,outcome,[4],inactive
same,outcome,[5],inactive
same,AC50,[6],10.3 µM (active)
same,AC50,[7],3.01 µM (active)
Nc1ccc([N+](=O)[O-])cc1O,outcome,[8],inactive
CC(C)=CCCC(C)CCOC(=O)C(C)C (centres undefined),outcome,[4],inactive
Cc1cc(C)cc(O)c1,outcome,[9],inactive
CCCCCCCCCCCCCCCC[N+](C)(C)Cc1ccccc1,AC50,[10],5 µM (active)
same,AC50,[2],6.34 µM (active)
same,AC50,[11],4.22 µM (active)
same,outcome,[3],inactive
same,outcome,[12],inactive
same,outcome,[13],inactive
same,outcome,[14],inactive
same,AC50,[15],16.4 µM (active)
same,AC50,[16],1.57 µM (active)
same,AC50,[6],0.584 µM (active)
same,AC50,[8],2.11 µM (active)
same,AC50,[9],1.44 µM (active)
same,AC50,[17],38.6 µM (active)
same,outcome,[1],inactive
c1ccc(-c2ccccc2-c2ccccc2)cc1,outcome,[18],inactive
C#C[C@]1(O)CC[C@H]2[C@@H]3CCc4cc(OC)ccc4[C@H]3CC[C@@]21C,AC50,[10],6.84 µM (active)
same,outcome,[9],inactive
same,outcome,[1],inactive
same,outcome,[19],inactive
CCc1ccc(C(c2ccc(CC)cc2)C(Cl)Cl)cc1,AC50,[2],3.11 µM (active)
same,outcome,[3],inactive
same,outcome,[12],inactive
same,AC50,[4],14.1 µM (active)
C1COCCN1,AC50,[7],6.07 µM (active)
CC(CCl)OP(=O)(OC(C)CCl)OC(C)CCl (centres undefined),outcome,[19],inactive
CCCCC(CC)COP(=O)(O)OCC(CC)CCCC (centres undefined),outcome,[19],inactive
CC(=O)Nc1ccc(N=Nc2cc(C)ccc2O)cc1,AC50,[10],0.00307 µM (active)
same,outcome,[4],inactive
CCCCCCOC(=O)c1ccccc1,outcome,[19],inactive
CCCCCC=O,AC50,[12],1.86 µM (active)
CO[Si](OC)(c1ccccc1)c1ccccc1,outcome,[4],inactive
same,AC50,[16],45.6 µM (active)
CCCCNc1ccccc1,AC50,[12],4.99 µM (active)
same,outcome,[18],inactive
Oc1ccc(Nc2ccccc2)cc1,AC50,[10],2.86 µM (active)
same,AC50,[20],8.26 µM (active)
same,AC50,[12],9.97 µM (active)
same,outcome,[13],inactive
same,outcome,[8],inactive
same,outcome,[17],inactive
Nc1ccc(Oc2cccc(Oc3ccc(N)cc3)c2)cc1,outcome,[16],inactive
same,outcome,[7],inactive
same,AC50,[1],12.1 µM (active)
CCCCOCCOCCOC(=O)CCCCC(=O)OCCOCCOCCCC,AC50,[10],5 µM (active)
